Results: PubChem BioAssay AID1863 (Southern Research Specialized Biocontainment Screening …, 2009)
The campaign covered roughly 300,000 compounds. About 480 (0.16%) were called active.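 Rule for the calls: active = inhibition over 29.93%, a cutoff 3 SD above the screen mean, later confirmed by dose response; inconclusive = inhibition over 29.93% but no dose response follow-up; inactive = inhibition at most 29.93% or unconfirmed.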 Not all results are given here. Entries with a potency or affinity are not part of this list.

Experiment: PhoP-dependent GFP reporter repression – Salmonella Typhimurium, primary screen (AID 1863);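 note: 0% = low Mg2+ inducing control and 100% = high Mg2+ repressing control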
Details: S. Typhimurium PhoP-regulated promoter GFP reporter, 4 h; at 50 µM; stronger effect = higher value

inhibition, inactive:
O=C(NC(=S)N1CCN(C/C=C/c2ccccc2)CC1)c1cccnc1 -1.23%
Cc1cc(C)n(-c2nc(NCCCN(C)C)c3c4c(sc3n2)CCCC4)n1 -3.42%
Cc1cc(C)n(-c2nc(NCCO)c3c4c(sc3n2)CCCC4)n1 1.98%
Cn1cc(C(=O)NCc2cccnc2)c(=O)c2cc(S(=O)(=O)N3CCCCCC3)ccc21 1.24%
CS(=O)(=O)N(Cc1ccc(C(=O)NCCSCc2ccco2)cc1)c1ccccc1 -4.62%
Cc1cccc(N2CCN(C(=O)c3ccnn3C)CC2)c1C 0.84%
COCCNCC(O)CON=C1c2ccccc2-c2ccccc21 (stereo not given) -2.34%
CC(C)(C)NCC(O)CON=C1c2ccccc2-c2ccccc21 (stereo not given) -0.28%
Cc1n[nH]c(=S)n1-c1cccc(Cl)c1 -6.91%
CCN(CC)CCCNC(=O)c1cn(CC)c2cc(N3CCN(C(=O)c4ccco4)CC3)c(F)cc2c1=O 14.4%
CCn1cc(C(=O)NCc2ccc3c(c2)OCO3)c(=O)c2cc(F)c(N3CCN(C)CC3)cc21 6.63%
CCN(CC)CCNC(=O)c1cn(CC)c2cc(N3CCN(C)CC3)c(F)cc2c1=O 25.1%
CC1(C)S/C(=N/N=C/c2cccs2)NC1=O 0.99%
Cc1ccc(C)c(N2CCN(c3ccc([N+](=O)[O-])cn3)CC2)c1 1.13%
Cn1c(CNC(=O)c2ccc3c(c2)OCO3)nnc1SCC(=O)Nc1ccc(F)cc1 2.02%
COc1ccc(Br)cc1CN(C)C(=O)c1ccccc1OCc1c(C)noc1C -8.01%
Cc1ccc(N(CC(=O)NC2CCCCC2)S(=O)(=O)c2c(C)noc2C)cc1 6.34%
CC(C)(CO)NCc1c(OCc2ccc(Cl)cc2)ccc2ccccc12 -7.49%
CC(O)CNCCNCc1c(OCc2ccccc2)ccc2ccccc12 (stereo not given) 32.8%
COc1ccc(S(=O)(=O)N2CCC(NC(=O)C3CCCCC3)CC2)cc1 4.35%
Cc1ccc(-c2ccc(=O)n(CC(=O)NCc3ccco3)n2)cc1 6.56%
COc1ccc(NC(=O)C2CCN(S(=O)(=O)c3ccc(OC)c(OC)c3)CC2)c(OC)c1 5.61%
CCOC(=O)C(=O)Nc1ccccc1C(=O)OCC 9.09%
CCOC(=O)c1cnc(-c2ccccc2O)nc1Cl 3.92%
C[C@@H]1CC=C[C@H]2[C@H]1C(=O)N(Cc1ccccc1)[C@H]2c1ccc(-c2ccc(F)cc2)cc1F -3.92%
Cc1cc(C)c2[nH]c(=O)c(C(c3nnnn3CC3CCCO3)N3CCCC(C)C3)cc2c1 (stereo not given) -1.81%
O=[N+]([O-])c1ccc(CSc2nc3ccccc3o2)cc1 8.78%
O=[N+]([O-])c1ccc(Cl)cc1Sc1nc2ccccc2o1 0.44%
O=S(=O)(Nc1nccs1)c1cnc(Cl)c(Br)c1 -2.83%
Cc1cc(C(=O)CN2C(=O)NC3(CCCc4ccccc43)C2=O)c(C)n1Cc1cccs1 (stereo not given) 8.89%
CSCCC(NC(=O)c1cccc([N+](=O)[O-])c1)C(=O)OCC(=O)N1CCCC1=O (stereo not given) 1.97%
CCN=C1SC(CC(=O)NC2CCCCC2)C(=O)N1CC (stereo not given) 8.13%
Clc1ccc(-c2c[n+](Cc3cccc(Cl)c3)c3n2CCC3)cc1 5.53%
Cc1ccc(C[n+]2cc(-c3ccc(Cl)cc3)n3c2CCC3)cc1 31.5%
Cc1ccc(-c2c[n+](Cc3ccc(Cl)cc3)c3n2CCC3)cc1 -4.34%
Clc1ccc(C[n+]2cc(-c3ccccc3)n3c2CCCCC3)c(Cl)c1 8.08%
COC(=O)C(C)(C(=O)OC)c1ccc(C(F)(F)F)cc1[N+](=O)[O-] -5.58%
C=CCN1C(=O)C(CC(=O)Nc2ccc(OCC)cc2)N(Cc2ccccn2)C1=S (stereo not given) -2.55%
Cc1ccc(NC(=S)N2CCOCC2)c(C)c1 -0.67%
CN1C(=O)C(O)(CC(=O)c2cccs2)c2ccccc21 (stereo not given) -3.39%
O=C1C(=O)N(CC2CCCO2)C(c2ccccc2[N+](=O)[O-])/C1=C(/O)c1ccccc1 (stereo not given) 2.01%
CC1(C)CC(=O)C2=C(C1)OC(c1ccncc1)C(C#N)=C2N (stereo not given) -4.82%
O=C(NC1CCCCC1)C1CCN(c2cnccn2)CC1 17.7%
O=C(NC(Cc1ccccc1)C(=O)NCc1ccccn1)c1ccco1 (stereo not given) 1.32%
CCn1c(N)nc2ccccc21 5.85%
Nc1nc2ccccc2n1CCOc1ccc(F)cc1 10.1%
Nc1nc2ccccc2n1CCOc1ccc(Cl)cc1 11.6%
Cc1ccc(Cn2c(N)nc3ccccc32)cc1 11.5%
CC(NC(=O)c1ccco1)C(=O)OCC(=O)c1ccc(Cl)s1 (stereo not given) -10.8%
CN1C(C(=O)Nc2ncccn2)=C(O)c2ccccc2S1(=O)=O 5.72%
COc1cc(C(=O)NCc2nnc(SCC(=O)Nc3cc(C)on3)o2)cc(OC)c1OC -1.06%
CCOC(CNC(=O)Cn1nc(Cc2ccncc2)c2ccccc2c1=O)OCC 1.12%
COc1ccc(O)c(/C=N/Nc2nc3ccccc3[nH]2)c1 -9.48%
Cc1ccccc1/C=N/Nc1nc2ccccc2[nH]1 -7.4%
CCN(CC)c1ccc(/C=N/Nc2nc(C)cc(=O)[nH]2)c(O)c1 6.35%
CCN(CC)c1ccc(/C=N/Nc2ccccc2)c(O)c1 7.3%
CC1=C(C(N)=O)C(c2ccccn2)n2nc(SCc3ccccc3)nc2N1 (stereo not given) 1.82%
CCCCSc1nc2c(=O)[nH][nH]c(=O)c2n1Cc1ccccc1 -7.79%
Cc1ccc(NC(=O)NNC(=O)c2ccccc2)cc1 3.02%
C#CCOCCOCCOCCNc1nc(N2CCOCC2)nc(N2CCN(C(=O)CCCCCCCCCCNC(=O)[C@H]([C@@H](C)CC)n3cc(CCCCN=C(N)N)nn3)CC2)n1 11.5%
C#CCOCCOCCOCCNc1nc(N2CCN(C(=O)CCCCCCCCCCNC(=O)[C@@H](CCSC)n3cc(CCO)nn3)CC2)nc(N2CCN(C(=O)CCCCCCCCCCNC(=O)[C@H]([C@@H](C)CC)n3cc(CCCCN=C(N)N)nn3)CC2)n1 4.22%
C#CCOCCOCCOCCNc1nc(N2CCN(C(=O)CCCCCCCCCCNC(=O)[C@H]([C@@H](C)CC)n3cc(CCCCN=C(N)N)nn3)CC2)nc(N2CCN(C(=O)CCCCCCCCCCNC(=O)[C@H](CCCCN)n3cc(C)nn3)CC2)n1 24.6%
C#CCOCCOCCOCCNc1nc(N2CCN(C(=O)CCCCCCCCCCNC(=O)[C@H](CO)n3cc(CCCSC)nn3)CC2)nc(N2CCN(C(=O)CCCCCCCCCCNC(=O)[C@H](CCCN=C(N)N)n3cc(C[C@@H](C)CC)nn3)CC2)n1 4.93%
C#CCOCCOCCOCCNc1nc(N2CCN(C(=O)CCCCCCCCCCNC(=O)[C@H]([C@@H](C)CC)n3cc(CCCCN=C(N)N)nn3)CC2)nc(N2CCN(C(=O)CCCCCCCCCCNC(=O)[C@H](CCCCN)n3cc(C[C@@H](C)CC)nn3)CC2)n1 21.5%
C#CCOCCOCCOCCNc1nc(N2CCN(C(=O)CCCCCCCCCCNC(=O)[C@H]([C@@H](C)CC)n3cc(CCCCCN)nn3)CC2)nc(N2CCN(C(=O)CCCCCCCCCCNC(=O)[C@H]([C@@H](C)CC)n3cc(CCCCN=C(N)N)nn3)CC2)n1 11.9%
Cc1cc(C)nc(-n2nc(C)cc2NC(=O)CNCc2ccccc2)n1 1.3%
COC(=O)c1ccc(COc2ccc(/C=N/Nc3nc(C)cc(=O)[nH]3)cc2)cc1 2.45%
Cc1ccc(N2C(=O)c3cccc4c(Oc5ccccc5[N+](=O)[O-])ccc(c34)C2=O)c(C)c1 -0.66%
CC(=O)c1cccc(S(=O)(=O)N(C)C2CCN(C)CC2)c1 6.64%
COc1cnc(-c2cccc(C(F)(F)F)c2)[nH]c1=O -6.31%
COc1cnc(-c2ccccc2)[nH]c1=O 3.46%
CCN(CC)CCNC(=O)C(=O)Nc1ccc2c(c1)N(S(=O)(=O)c1cccs1)CCC2 0.58%
CC1(C)CC(=O)c2sc(NS(=O)(=O)c3ccc(Cl)cc3)nc2C1 -6.02%
CCn1c(CSc2nnc(-c3ccncc3)n2CCOC)nc2cc(C(=O)O)ccc21 1.32%
COc1ccc(NCC(O)COc2ccc(C(C)(C)C)cc2)cc1 (stereo not given) 18.9%
CC(C)(C)NCC(O)COc1ccc(Br)cc1 (stereo not given) -5.49%
COC(=O)c1cc(Nc2cc(C)c3c(O)cccc3n2)cc(C(=O)OC)c1 1.78%
COc1ccc(Nc2cc(C)c3ccccc3n2)cc1 -10.8%
Cc1ccc(Nc2cc(C)c3ccc(O)cc3n2)cc1C 59.6%
CC(=O)Nc1ccc(Nc2cc(C)c3ccccc3n2)cc1 -1.27%
O=C(Nc1ccccc1)c1cnc(-c2ccccc2)nc1-c1ccccc1 -0.26%
NC(=O)C1CCN(C(=O)CSc2ccccn2)CC1 -5.25%
CCCCCCNC(=O)c1cc(S(=O)(=O)N2CCc3ccccc32)ccc1F -0.27%
O=C(NNCc1ccc(O)cc1)c1ccccc1Cl -5.79%
O=C(O)CC(Cc1ccccc1)C(=O)Nc1ccc([N+](=O)[O-])cc1 (stereo not given) -0.18%
NC(CO)C(O)c1ccc([N+](=O)[O-])cc1 (stereo not given) 2.92%
O=C(Cc1ccccc1)NC(C(=O)O)C(O)c1ccc([N+](=O)[O-])cc1 (stereo not given) 2.69%
O=[N+]([O-])c1ccc(C(O)C(CO)NC(=S)Nc2ccccc2)cc1 (stereo not given) -9.91%
CCOC(=O)C(NC(C)=O)C(O)c1ccc([N+](=O)[O-])cc1 (stereo not given) 4.56%
O=C(O)CC(Cc1ccc(Cl)cc1)C(=O)Nc1ccc([N+](=O)[O-])cc1 (stereo not given) -6.77%
